From PubChem BioAssay (Tox21)
Values joined by “and” are separate entries in the source; they are usually repeats but may differ in a detail not shown here. Equal entries are not always repeated. Records with an inconclusive call do not appear. Some compounds were tested as several samples or in several runs, with calls that do not always agree. Active and inactive are the calls of the source. Unless noted, calls come from the whole dose curve.

Columns and labels:
[1] = Nuclear factor erythroid 2-related factor 2/antioxidant responsive element (Nrf2/ARE) small molecule agonists: qHTS cell viability counter screen in human keratinocytes (AID 1919968; active = well fitted curve in the direction sought with a large enough effect in the repeat runs; an effect the other way counts as inactive or inconclusive; note: nearly all actives have a fitted effect of over 55% in size; note: potency is the fitted concentration of half-maximal effect)
Method in brief: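 Viability counter-screen: KeratinoSens reporter cells, DMSO-delivered compounds, 23 h at 37 C, CellTiter-Fluor fluorescence.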

[2] = target: Gonadotropin-releasing hormone receptor (Homo sapiens) (UniProt P30968); assay: Human gonadotropin-releasing hormone receptor (GnRHR) small molecule agonists, calcium flux assay in GnRHR-HEK293 cells (AID 1920063); note: nearly all actives have a fitted effect of over 35% in size; note: potency is the fitted concentration of half-maximal effect
Method in brief: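 Tox21-format agonist screen using human GnRHR-expressing HEK293 cells and a fluorescent calcium dye; kinetic 3-min fluorescence reading after compound addition, 15-point concentration series run in triplicate.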

[3] = target: KiSS-1 receptor (Homo sapiens) (UniProt Q969F8); assay: Human kisspeptin (KISS1R) small molecule agonists, calcium flux assay in KISS1R-HEK293 cells (AID 1920064; active = well fitted curve in the direction sought with a large enough effect in the repeat runs; an effect the other way counts as inactive or inconclusive)
Method in brief: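 Intracellular calcium mobilization in KISS1R-HEK293 cells was recorded by fluorescence (Ex/Em 480/540) for 3 min following compound addition to cells pre-loaded 1 h with calcium dye.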

[4] = G protein-coupled receptor (GPCR) small molecule agonists, calcium flux assay: HEK293 wild type cell line counter screen (AID 1920065)
Method in brief: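 In this agonist-mode screen, ATP is the positive control and DMSO the vehicle. Cells grow 18 h before a 1 h dye incubation at 37 C; signal is taken at Ex/Em 480/540 over 3 min.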

[5] = p53 small molecule agonists, cell-based qHTS assay with human liver microsomes (AID 1963577)
Method in brief: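 p53RE-bla reporter cells were pre-incubated 5 h at 37 C, then treated with compounds plus human liver microsomes (0.5 mg/mL final) and NADPH (0.5 mg/mL final) for 16 h at 37 C. Beta-lactamase activity was read by LiveBLAzer fluorescence after 2 h at room temperature.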

[6] = p53 small molecule agonists, cell-based qHTS assay with rat liver microsomes (AID 1963578)
Method in brief: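 p53RE-bla cells were exposed to compounds together with rat liver microsomes (0.5 mg/mL final) and NADPH (0.5 mg/mL final) for 16 h at 37 C, then read by LiveBLAzer beta-lactamase fluorescence after 2 h at room temperature.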

[7] = p53 small molecule agonists, cell-based qHTS assay with human liver microsomes: qHTS cell viability counter screen (AID 1963579); note: nearly all actives have a fitted effect of over 45% in size; note: potency is the fitted concentration of half-maximal effect
Method in brief: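 p53RE-bla cells (4,000/well) were pre-incubated 5 h at 37 C, then given compounds in DMSO plus human liver microsomes (0.5 mg/mL final) and NADPH (0.5 mg/mL final) for 16 h at 37 C. Viability was read by CellTiter-Glo luminescence.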

[8] = p53 small molecule agonists, cell-based qHTS assay with rat liver microsomes: qHTS cell viability counter screen (AID 1963580); note: nearly all actives have a fitted effect of over 45% in size; note: potency is the fitted concentration of half-maximal effect
Method in brief: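 In HCT-116 cells carrying a p53 response element-bla reporter, compounds were metabolically activated in situ by rat liver microsomes with NADPH over 16 h. Cell ATP content then served as the cytotoxicity measure.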

[9] = p53 small molecule agonists, cell-based qHTS assay: qHTS cell viability counter screen (AID 1963581); note: nearly all actives have a fitted effect of over 45% in size; note: potency is the fitted concentration of half-maximal effect
Method in brief: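 Compounds are pinned onto HCT-116 p53RE-bla cells and left 16 h at 37 C. Following the reporter FRET read, ATP is quantified by CellTiter-Glo luminescence after 30 min at room temperature.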

[10] = p53 small molecule agonists, cell-based qHTS assay (AID 1963582; active = well fitted activation curve with a large enough effect in the signal ratio in the repeat runs, not every such curve was filed as active; the % refers to the signal ratio)
Method in brief: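 Agonist activity was scored from beta-lactamase FRET fluorescence in p53RE-bla cells treated 16 h at 37 C with compounds in DMSO, substrate incubation being 2 h at room temperature.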

[11] = target: 5-hydroxytryptamine receptor 2A (Homo sapiens) (UniProt P28223); assay: 5-hydroxytryptamine receptor 2A (HTR2A) small molecule antagonists, cell-based qHTS assay (AID 1963586); note: nearly all actives have a fitted effect of over 45% in size; note: potency is the fitted concentration of half-maximal effect
Method in brief: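 Antagonist-mode intracellular calcium assay: DOI (4 nM) added after 5 min compound pre-incubation at room temperature to dye-loaded HTR2A-CHO cells. Fluorescence followed for 3 min, sampled every second.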

[12] = target: Muscarinic acetylcholine receptor M1 (Homo sapiens) (UniProt P11229); assay: Cholinergic receptor muscarinic 1 (CHRM1) small molecule antagonists, cell-based qHTS assay (AID 1963588); note: nearly all actives have a fitted effect of over 40% in size
Method in brief: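 CHRM1-CHO calcium-flux assay, antagonist mode. Cells were seeded 18 h, dye-loaded 1 h at 37 C and given compound for 5 min at RT, then acetylcholine was added at 50nM. FDSS fluorescence was read 3 min; 15 concentrations, three runs.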

[13] = target: Muscarinic acetylcholine receptor M1 (Homo sapiens) (UniProt P11229); assay: Cholinergic receptor muscarinic 1 (CHRM1) small molecule agonists, cell-based qHTS assay (AID 1963589); note: nearly all actives have a fitted effect of over 35% in size; note: potency is the fitted concentration of half-maximal effect
Method in brief: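 Stable CHRM1-CHO cells (human receptor) were incubated 18 h, dye-loaded for 1 h at 37 C and exposed to test compounds for agonist activity, with calcium-dependent fluorescence followed kinetically.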

[14] = cAMP Responsive Elements (CRE) small molecule agonists, cell-based qHTS assay (AID 1963590)
Method in brief: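 FRET-based beta-lactamase readout (LiveBLAzer B/G, 2 h RT) quantified CRE activation in HEK 293T CRE-bla cells after 3 h treatment with DMSO-dissolved compounds.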

[15] = target: Beta-2 adrenergic receptor (Homo sapiens) (UniProt P07550); assay: Adrenergic beta2 receptor (ADRB2) small molecule antagonists, cell-based qHTS assay (AID 1963592); note: nearly all actives have a fitted effect of over 50% in size; note: potency is the fitted concentration of half-maximal effect
Method in brief: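 Cells (CHO, stable ADRB2 overexpression) incubated 18-20hr at 37C; compounds added from DMSO; agonist mix (1nM isoproterenol, 100uM IBMX, 25uM Ro-20-1724) added; 0.5hr RT; d2-cAMP and anti-cAMP-cryptate added; 1hr RT; 665/615 nm read.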

[16] = target: D(2) dopamine receptor (Homo sapiens) (UniProt P14416); assay: Dopamine D2 receptor (DRD2) small molecule agonists, cell-based qHTS assay (AID 1963594); note: nearly all actives have a fitted effect of over 35% in size; note: potency is the fitted concentration of half-maximal effect
Method in brief: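 HEK293 cells stably expressing DRD2 were cultured 24 h at 37 C, then given Ro20-1724 (0.1 mM final) and compounds for 10 min at room temperature. NKH477 (200nM) was then added for 30 min. cAMP was read by HTRF.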

[17] = target: D(2) dopamine receptor (Homo sapiens) (UniProt P14416); assay: Dopamine D2 receptor (DRD2) small molecule antagonists, cell-based qHTS assay (AID 1963595; active = well fitted inhibition curve with a large enough effect in the signal ratio in the repeat runs, with a control signal flat; the % refers to the signal ratio; note: potency is the fitted concentration of half-maximal effect)
Method in brief: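 Stable D2 receptor HEK293 line, 24 h after seeding. Compound preincubated 10 min, then quinpirole (12 nM) with forskolin analogue NKH477 (200 nM), 30 min, room temperature. Detection by time-resolved FRET of cAMP.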

[18] = cAMP Responsive Elements (CRE) small molecule antagonists, cell-based qHTS assay (AID 1963591; active = well fitted inhibition curve with a large enough effect in the signal ratio in the repeat runs, not every such curve was filed as active; the % refers to the signal ratio)
Method in brief: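 qHTS in CRE-bla HEK 293T cells: compound in DMSO, then 0.25 uM NKH477 (final), 3 h at 37 °C/5% CO2; beta-lactamase FRET read-out after 2 h substrate incubation.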

[19] = target: Beta-2 adrenergic receptor (Homo sapiens) (UniProt P07550); assay: Adrenergic beta2 receptor (ADRB2) small molecule agonists, cell-based qHTS assay (AID 1963593);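 note: CHO cells stably overexpressing human ADRB2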
Method in brief: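 CHO cells stably over-expressing ADRB2 were plated overnight at 37C, then dosed with compounds plus a stimulation mix containing 100uM IBMX and 25uM Ro-20-1724 for 0.5hr at room temperature. cAMP was measured by HTRF competition, 1hr.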

[20] = target: 5-hydroxytryptamine receptor 2A (Homo sapiens) (UniProt P28223); assay: 5-hydroxytryptamine receptor 2A (HTR2A) small molecule agonists, cell-based qHTS assay (AID 1963587); note: nearly all actives have a fitted effect of over 30% in size; note: potency is the fitted concentration of half-maximal effect
Method in brief: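 HTR2A-CHO cells, plated 18 h at 37 C/5% CO2, dye-loaded 1 h at 37 C; compounds in DMSO added by pin tool (agonist mode). Intracellular calcium flux read as kinetic fluorescence on FDSS over 2 min at 1 s intervals.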

Measured: Potency

5-hydroxytryptamine receptor 2A (Homo sapiens), sequence (P28223 whole entry, looked up): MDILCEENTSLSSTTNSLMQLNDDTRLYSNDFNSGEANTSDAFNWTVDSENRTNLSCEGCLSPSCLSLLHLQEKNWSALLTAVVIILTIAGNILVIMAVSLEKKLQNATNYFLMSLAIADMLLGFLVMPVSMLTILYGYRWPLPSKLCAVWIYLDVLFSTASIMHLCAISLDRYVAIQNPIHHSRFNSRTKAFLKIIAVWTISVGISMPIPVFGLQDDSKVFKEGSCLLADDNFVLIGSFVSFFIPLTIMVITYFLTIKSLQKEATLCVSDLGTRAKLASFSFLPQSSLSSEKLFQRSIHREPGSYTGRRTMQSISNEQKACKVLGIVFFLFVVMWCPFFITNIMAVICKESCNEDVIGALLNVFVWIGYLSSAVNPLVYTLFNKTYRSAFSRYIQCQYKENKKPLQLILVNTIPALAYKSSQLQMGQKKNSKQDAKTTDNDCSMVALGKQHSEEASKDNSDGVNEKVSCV
D(2) dopamine receptor (Homo sapiens), sequence (P14416 whole entry, looked up): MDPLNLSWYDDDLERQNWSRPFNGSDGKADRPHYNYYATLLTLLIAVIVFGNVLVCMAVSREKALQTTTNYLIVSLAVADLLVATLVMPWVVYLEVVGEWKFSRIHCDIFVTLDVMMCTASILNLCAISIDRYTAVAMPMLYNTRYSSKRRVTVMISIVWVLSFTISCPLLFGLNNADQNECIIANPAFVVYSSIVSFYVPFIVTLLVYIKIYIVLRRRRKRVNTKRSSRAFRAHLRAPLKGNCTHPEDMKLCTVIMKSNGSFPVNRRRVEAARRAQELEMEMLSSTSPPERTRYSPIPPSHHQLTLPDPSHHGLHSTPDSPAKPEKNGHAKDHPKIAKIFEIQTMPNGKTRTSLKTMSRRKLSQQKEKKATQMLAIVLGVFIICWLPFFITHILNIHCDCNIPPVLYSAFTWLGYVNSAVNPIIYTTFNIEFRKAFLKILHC
Muscarinic acetylcholine receptor M1 (Homo sapiens), sequence (P11229 whole entry, looked up): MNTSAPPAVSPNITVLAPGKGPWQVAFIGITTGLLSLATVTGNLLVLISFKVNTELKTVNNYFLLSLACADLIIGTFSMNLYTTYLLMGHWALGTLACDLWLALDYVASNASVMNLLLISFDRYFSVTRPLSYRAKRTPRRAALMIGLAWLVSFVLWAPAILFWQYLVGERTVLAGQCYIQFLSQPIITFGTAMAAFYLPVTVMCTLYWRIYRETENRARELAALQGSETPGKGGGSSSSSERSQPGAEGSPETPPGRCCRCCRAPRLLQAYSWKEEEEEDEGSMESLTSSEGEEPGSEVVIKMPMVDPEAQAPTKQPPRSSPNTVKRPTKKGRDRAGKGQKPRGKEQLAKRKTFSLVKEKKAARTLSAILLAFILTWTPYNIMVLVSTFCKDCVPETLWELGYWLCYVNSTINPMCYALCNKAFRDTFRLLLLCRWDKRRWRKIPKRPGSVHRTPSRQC
KiSS-1 receptor (Homo sapiens), sequence (Q969F8 whole entry, looked up): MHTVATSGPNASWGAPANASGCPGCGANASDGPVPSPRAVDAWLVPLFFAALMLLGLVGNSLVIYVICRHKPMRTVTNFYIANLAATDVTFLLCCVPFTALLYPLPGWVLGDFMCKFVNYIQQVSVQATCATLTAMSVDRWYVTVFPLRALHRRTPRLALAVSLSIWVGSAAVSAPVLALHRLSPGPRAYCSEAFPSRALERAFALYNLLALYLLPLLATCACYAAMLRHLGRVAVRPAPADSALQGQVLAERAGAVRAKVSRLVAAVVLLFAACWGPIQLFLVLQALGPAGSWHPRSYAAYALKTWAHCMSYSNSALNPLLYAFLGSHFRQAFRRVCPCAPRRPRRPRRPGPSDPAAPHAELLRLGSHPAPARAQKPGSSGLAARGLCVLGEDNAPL
Gonadotropin-releasing hormone receptor (Homo sapiens), sequence (P30968 whole entry, looked up): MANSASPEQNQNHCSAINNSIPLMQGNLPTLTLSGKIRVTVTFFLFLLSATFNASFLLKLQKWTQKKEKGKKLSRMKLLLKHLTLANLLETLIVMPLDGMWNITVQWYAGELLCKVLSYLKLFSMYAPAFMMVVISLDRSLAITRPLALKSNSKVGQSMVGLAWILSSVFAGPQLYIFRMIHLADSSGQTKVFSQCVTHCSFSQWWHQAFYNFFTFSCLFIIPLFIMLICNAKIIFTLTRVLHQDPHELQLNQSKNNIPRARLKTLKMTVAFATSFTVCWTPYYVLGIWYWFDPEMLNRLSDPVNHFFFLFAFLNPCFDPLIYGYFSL
Beta-2 adrenergic receptor (Homo sapiens), sequence (P07550 whole entry, looked up): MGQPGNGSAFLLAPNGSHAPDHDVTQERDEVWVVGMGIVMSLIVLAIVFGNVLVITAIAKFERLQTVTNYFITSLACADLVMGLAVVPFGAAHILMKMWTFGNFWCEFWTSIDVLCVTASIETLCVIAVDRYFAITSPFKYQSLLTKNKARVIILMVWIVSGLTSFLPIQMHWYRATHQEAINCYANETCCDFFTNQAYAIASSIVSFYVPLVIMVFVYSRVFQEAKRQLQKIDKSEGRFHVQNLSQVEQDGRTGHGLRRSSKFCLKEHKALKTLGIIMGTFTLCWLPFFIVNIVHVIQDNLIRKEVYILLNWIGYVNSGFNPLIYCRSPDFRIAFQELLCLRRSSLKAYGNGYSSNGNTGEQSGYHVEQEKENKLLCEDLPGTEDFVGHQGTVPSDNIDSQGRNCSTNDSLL

CCNc1nc(NC(C)(C)C)nc(SC)n1
not listed: [18] | [19] | [20]
inactive: all other assays above

Nc1nc(N)nc(NC2CC2)n1
not listed: [11] | [12] | [13] | [20]
inactive: all other assays above

C[C@H]1C(=O)O[C@@H]2CCN3CC=C(COC(=O)[C@](C)(O)[C@]1(C)O)[C@H]23
not listed: [9] | [12] | [13]
inactive: all other assays above

N#CC1(N=NC2(C#N)CCCCC2)CCCCC1
not listed: [6]
inactive: all other assays above

Oc1ccc(Cl)cc1
not listed: [13] | [14] | [18]
inactive: all other assays above

C[CH2][Hg][S]c1ccccc1C(=O)O
27.3 µM (active) and inactive: [15]
active: [1] 1.22 µM and 5.96 µM | [2] 38.9 µM | [7] 10.2 µM and 11.2 µM | [8] 18.2 µM and 9.98 µM | [9] 10.2 µM and 11.2 µM | [11] 18.8 µM | [20] 43.6 µM and 21.3 µM | [13] 54.9 µM and 19 µM | [16] 16.6 µM
inactive: [3] | [4] | [5] | [6] | [12] | [17]

O=C(O)c1cc(Oc2ccc(C(F)(F)F)cc2Cl)ccc1[N+](=O)[O-]
not listed: [5] | [6] | [10] | [11] | [14]
inactive: all other assays above

CCCC[n+]1ccccc1C
not listed: [5] | [6] | [10] | [18]
inactive: all other assays above

O=C([O-])c1ccccn1.O=C([O-])c1ccccn1.O=C([O-])c1ccccn1.[Cr+3]
not listed: [1] | [17]
inactive: all other assays above

CCn1cc[n+](C)c1C
not listed: [5] | [6] | [10] | [12] | [19]
inactive: all other assays above

Cc1cccc(C#N)c1
not listed: [4] | [9] | [19]
inactive: all other assays above

Sc1ccccc1
not listed: [5] | [6] | [10]
inactive: all other assays above

Cc1cnc(C2=NC(C)(C(C)C)C(=O)N2)c(C(=O)O)c1 (stereo not drawn)
not listed: [1]
inactive: all other assays above

[Cl-].[Cl-].[Cl-].[Fe+3]
not listed: [5] | [6] | [10] | [11] | [12]
inactive: all other assays above

CCCCCCn1cc[n+](C)c1
not listed: [5] | [6] | [10] | [11]
inactive: all other assays above

[Cd+2].[Cl-].[Cl-]
active: [1] 27.5 µM and 43.3 µM | [9] 36.7 µM
not listed: [5] | [6] | [10] | [11] | [18] | [19]
inactive: all other assays above

CN(C)C(=S)S
active: [1] 9.89 µM and 607 nM and 27.3 µM
inactive and 8.08 µM (active): [8]
not listed: [5] | [6] | [9] | [10] | [13] | [14]
inactive: all other assays above

COc1c(C(C)(C)C)cc([N+](=O)[O-])c(C)c1[N+](=O)[O-]
not listed: [2]
inactive: all other assays above

Cl
not listed: [5] | [6] | [10] | [11]
inactive: all other assays above

BrCCBr
not listed: [4] | [14]
inactive: all other assays above

[Cl-].[Cl-].[Hg+2]
active: [1] 7.66 µM and 3.06 µM | [2] 38.7 µM and 38.9 µM | [7] 5.74 µM and 10.2 µM | [8] 16.2 µM and 4.08 µM | [9] 3.62 µM and 9.13 µM | [13] 54.9 µM | [15] 48.3 µM | [17] 1.92 µM
inactive: [11] | [12]

CCCCCCCCCC(CC)c1ccc(S(=O)(=O)O)cc1 (stereo not drawn)
inactive and 54.5 µM (active): [16]
inactive and 37.5 µM (active): [11]
inactive and 48.5 µM (active): [9]
inactive and 26.6 µM (active): [1]
inactive and 40.8 µM (active): [8]
not listed: [2] | [3] | [5] | [6] | [10] | [20]
inactive: all other assays above

COP(=S)(OC)Oc1cc(Cl)c(Cl)cc1Cl
not listed: [5] | [6] | [9] | [15] | [19]
inactive: all other assays above

O=C(Nc1ccc(Br)cc1)c1cc(Br)cc(Br)c1O
inactive and 3.97 µM (active): [9]
active: [1] 6.09 µM and 6.11 µM and 7.5 µM
not listed: [4] | [11] | [12] | [13] | [14] | [20]
inactive: all other assays above

Cc1cc(Cl)ccc1OC(C)C(=O)O (stereo not drawn)
not listed: [1]
inactive: all other assays above

CC[N+](CC)(CC)CC
not listed: [5] | [6] | [10]
inactive: all other assays above

CCNc1nc(Cl)nc(NC(C)C)n1
not listed: [1]
inactive: all other assays above

Cc1cccc(N)c1N
not listed: [2] | [3] | [12]
inactive: all other assays above

C=CCBr
not listed: [3] | [8] | [13]
inactive: all other assays above
